Compounds with a hit are over-represented: about 1.7% of the library has one in this group of screens.
GLP-1R agonist = agonists of human GLP-1 receptor | P43220 | HEK293 GLP-1R CRE-luciferase, luminescence, 4-6 h; cells express a hypersensitive GLP-1R form | Potency, µM (top dose mostly 45.6 µM), hits mostly activators | 380,000 tested, 0.007% active | AID 624172
Target sequence (P43220 whole entry, looked up): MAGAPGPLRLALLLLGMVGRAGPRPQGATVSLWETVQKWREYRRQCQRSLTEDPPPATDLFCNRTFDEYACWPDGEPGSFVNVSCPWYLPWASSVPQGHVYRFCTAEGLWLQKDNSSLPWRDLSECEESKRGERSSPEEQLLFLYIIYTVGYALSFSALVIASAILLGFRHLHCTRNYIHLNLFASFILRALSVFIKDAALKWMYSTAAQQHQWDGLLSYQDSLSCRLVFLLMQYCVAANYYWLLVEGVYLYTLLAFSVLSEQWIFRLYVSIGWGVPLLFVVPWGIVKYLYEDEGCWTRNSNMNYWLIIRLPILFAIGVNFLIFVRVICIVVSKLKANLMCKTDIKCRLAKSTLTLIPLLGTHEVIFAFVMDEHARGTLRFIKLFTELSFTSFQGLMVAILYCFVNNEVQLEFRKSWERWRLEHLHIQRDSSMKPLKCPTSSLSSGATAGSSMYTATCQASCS
GLP1R inv ag = GLP-1 receptor (human) inverse agonism; AID 624417; Potency, µM (titrated, usually from 38.3 µM), usual class: inhibitors; P43220; HEK293 GLP-1R CRE-luciferase, luminescence, 24 h; GLP-1R form is constitutively active; 410,000 tested, 1.6% active; further: nearly all actives have a fitted effect of over 55% in size
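HEK293 cells stably co-expressing a cAMP-responsive luciferase reporter and constitutively active GLP-1R were seeded, incubated 12 h, then exposed to compounds for 24 h at 37 C. Luminescence was read 12 min after detection reagent; inverse agonists lower signal.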
PTHR1 agonist = PTHR1 (human) receptor agonism | HEK293 GP2 PTHR1 cells, GloSensor cAMP luminescence, 1 h | Potency, µM (doses to about 115 µM), most hits filed as activators | 410,000 tested, 0.075% active | AID 743266; further: nearly all actives have a fitted effect of over 55% in size
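HEK-293-derived GP2 cells expressing PTHR1 and a GloSensor cAMP reporter, 3,000/well, plated overnight, given luciferin plus IBMX (each 0.5 mM as added) for 1 h at 37 °C, then compound for 1 h at 37 °C. Luminescence was read after 15 min at room temperature.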
HEK293 tox = cytotoxic in the GLP-1 receptor inverse agonist counter-screen. HEK293 cAMP-luciferase reporter cells, luminescence, 24 h. Potency, µM (doses to about 38.3 µM), most hits filed as inhibitors. 410,000 tested, 0.13% active. AID 624418;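 further: loss of luciferase light is scored as toxicity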
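A 23 nL compound transfer followed 12 hours of cell culture at 37 deg C; exposure then lasted 24 hr. Luciferase assay detection reagent was dispensed and plates read for luminescence after a 12 min room-temperature wait.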
Hits are given with their value; – = inactive; ? = inconclusive; · = not tested or not shown. The call rests on the fitted dose curve; in most records, active means well fitted curve in the direction sought with a large enough effect; inconclusive means small, poorly fitted or top-dose-only effect, or another doubt; inactive means no such curve, though single readings can be large; an effect the other way counts as inactive or inconclusive.

SMILES	GLP-1R agonist	GLP1R inv ag	PTHR1 agonist	HEK293 tox
Cc1cccc(C)c1OCc1cc(C(=O)N(Cc2c(C)nn(C)c2C)C2CC2)no1	–	7.9µM	–	–
CC(C)C(=O)Nc1cccc(COc2ccccc2CN(Cc2ccccc2)C(=O)OC(C)(C)C)c1	–	11µM	–	–
Cc1ccccc1C(=O)N1CCC(C(=O)Nc2ccc3c(c2)OCO3)CC1	–	–	–	–
CC1CCN(c2ccc(-c3cccc(NC(=O)C(F)(F)F)c3)nn2)CC1	–	1µM	–	–
O=C(Nc1ccc(Oc2cccnc2)cc1)c1ccc([N+](=O)[O-])cc1	–	–	–	–
CSc1cnn(CCC#N)c(=O)n1	–	–	–	–
C=CCNCC(=O)N1N=C(c2ccc3ccccc3c2)CC1c1ccc(OC)cc1 (configuration not stated)	–	13µM	–	?
CCCCNC(=S)N1CCN(C(c2ccccc2)c2ccccc2)CC1	–	8.9µM	–	–
Cc1nnc(N/N=C/c2ccccc2F)n1N	–	–	–	–
CC(C)(C)c1ccc(C(=O)N2CCCC2c2cccs2)cc1 (configuration not stated)	–	11µM	–	–
CCn1c2ccccc2c2cc(/C=N/n3cn[nH]c3=S)ccc21	–	?	–	?
O=C(Nc1cc([N+](=O)[O-])c2[nH]c(=O)c3ccccc3c2c1)C(F)(F)F	–	–	–	–
O=C(Oc1c(-c2ccccc2)oc2ccccc2c1=O)c1ccccc1	–	5.01µM	–	–
Cc1ccccc1Nc1nc2ccccc2s1	–	11µM	–	–
CCCCN1C(=O)C(CC(=O)NCc2cccs2)CC(C(=O)N(CC)CC)=C1C (configuration not stated)	–	–	–	–
COc1ccc2[nH]c(=O)cc(C(=O)O)c2c1	–	–	–	–
Cc1c(Cl)cccc1NC(=S)N=Nc1c(O)n(CN2CCOCC2)c2ccccc12	–	?	–	1.4µM
CCN(CC)C(=O)C1CCCN(c2ccc([N+](=O)[O-])cc2/C=N/NC(=O)c2cccc(Br)c2)C1 (configuration not stated)	–	2µM	–	–
COc1ccc(CN2C(=O)C(CC(=O)NCCCCc3ccccc3)CC(C(=O)N(C(C)C)C(C)C)=C2C)cc1 (configuration not stated)	–	11µM	–	–
O=C(Cn1cnc([N+](=O)[O-])c1)Nc1cc(Oc2ccc(Cl)cc2Cl)cc([N+](=O)[O-])c1	–	5.6µM	–	?
OCCNc1nc(-c2ccccc2)c2cc(Br)ccc2n1	?	–	–	–
N[C@@H](C(=O)N[C@H]1C(=O)N2C(C(=O)O)=C(Cl)CC[C@H]12)c1ccccc1	–	·	·	·
COc1ccc(N(C(=O)COc2c(C)cccc2C)S(=O)(=O)c2ccc(Cl)cc2)cc1	·	10µM	–	–
O=S(=O)(Nc1ccc(-c2ccc(N3CCCCC3)nn2)cc1)c1ccc(OC(F)(F)F)cc1	·	11µM	–	–
Cc1ccc(C2=NN(C(=O)c3cccs3)C(c3ccccc3O)C2)cc1 (configuration not stated)	–	–	–	–
SMILES	GLP-1R agonist	GLP1R inv ag	PTHR1 agonist	HEK293 tox
Cc1cccc(Oc2nc(-c3ccccn3)nc3ccccc23)c1	–	1.26µM	–	?
Cc1ccc(N2CCN(CC(O)COc3cccc4ccccc34)CC2)cc1 (configuration not stated)	–	11.2µM	–	?
CN(C)C(=S)Nc1nc2ccccc2s1	–	0.63µM	–	?
CCOCN(C(=O)Cn1c(C)nc2ccccc21)c1c(C)cccc1CC	·	–	–	–
N#Cc1c(-n2ncnc2-c2ccc(Br)cc2)sc2c1CCCCC2	·	–	–	–
COc1cc(/C=N/NC(N)=S)cc(Br)c1OCc1ccccc1F	–	–	–	5.6µM
C/C=C/c1ccc(OCC(O)CNCCc2ccc(OC)cc2)c(OC)c1 (configuration not stated)	–	?	–	?
CC(C)c1ccc2[nH]c3c(c2c1)CCC/C3=N\NC(=O)c1ccncc1	–	?	–	?
Cc1cccc(C2c3[nH]c4ccccc4c3CCN2C(=O)c2cc(CC(C)C)nc(C)n2)n1 (configuration not stated)	–	?	–	–
